{
  "source": "PubChem BioAssay AID1745847",
  "about": "(National Center for Advancing Translational Sciences (NCATS), 2022)",
  "note": "Among all 2,100 compounds or so, about 670 (32%) were called active. Inconclusive results (about 50%) are left out. Calls come from the whole dose curve; as a rule, active = well fitted inhibition curve with a large enough effect; inconclusive = small, poorly fitted or top-dose-only effect; inactive = no such curve, though single readings can be large or run the other way. This is one part of the list. % is set by controls: 0 for no effect and ±100 for the full control effect; potency is the fitted concentration of half-maximal effect.",
  "data": [
    {"test": "CMV-Luciferase Counterscreen for Inhibitors of ATXN expression; note: nearly all actives have a fitted effect of over 55% in size", "conditions": "HEK-293 CMV-luciferase reporter, luminescence, 24 h; series mostly up to 57.5 µM; activity change, negative = inhibition: at the top concentration", "values": [
      {"smiles": "COc1cccc(/C=N/NC(=O)CSCC(=O)Nc2ccccc2)c1O", "Potency": "1.26 µM (active)"},
      {"smiles": "O=C(/C=C/c1ccccc1)NC(=S)NNC(=O)c1cnccn1", "Potency": "8.91 µM (active)"},
      {"smiles": "Cc1onc(-c2c(F)cccc2Cl)c1C(=O)Nc1nnc(C(F)(F)F)s1", "Potency": "1.41 µM (active)"},
      {"smiles": "Cc1ccc(C(=O)N/N=C/c2nc3ccccc3n2C)cc1", "activity change, negative = inhibition": "-21.7% (inactive)"},
      {"smiles": "CC(C)CC(NC(=O)c1ccc(Cl)cc1)C(=O)OCC(=O)c1ccc2c(c1)NC(=O)CO2", "note": "(stereo not drawn)", "Potency": "22.4 µM (active)"},
      {"smiles": "CN(C)CCNc1ncnc2c1sc1nc(N3CCOCC3)c3c(c12)CC(C)(C)SC3", "activity change, negative = inhibition": "-18.2% (inactive)"},
      {"smiles": "CCCCC(=O)OCC(=O)C1(O)Cc2c(O)c3c(c(O)c2C(OC2CC(NC(=O)C(F)(F)F)C(O)C(C)O2)C1)C(=O)c1c(OC)cccc1C3=O", "note": "(stereo not drawn)", "Potency": "3.16 µM (active)"},
      {"smiles": "Cc1ccc(C(=O)N(C)CC(=O)Nc2ccc(Cl)c(C(F)(F)F)c2)cc1S(=O)(=O)N1CCCCC1", "Potency": "25.1 µM (active)"},
      {"smiles": "Cc1cc(C(=O)N/N=C/c2cc(Br)cc([N+](=O)[O-])c2O)c2ccccc2n1", "Potency": "3.55 µM (active)"},
      {"smiles": "CC(=O)Oc1ccc(N(C(C)=O)S(=O)(=O)c2cccs2)c2ccccc12", "Potency": "25.1 µM (active)"},
      {"smiles": "Cn1c(NCCN2CCCC2)nc2cc(-c3ccsc3)sc2c1=O", "activity change, negative = inhibition": "-18.1% (inactive)"},
      {"smiles": "Cn1c(=O)c2c(nc(CN3CCN(Cc4ccccc4)CC3)n2Cc2ccc(Cl)cc2)n(C)c1=O", "Potency": "17.8 µM (active)"},
      {"smiles": "CCN1CC2=C(OC(N)=C(C#N)C2c2cccs2)/C(=C\\c2cccs2)C1", "note": "(stereo not drawn)", "activity change, negative = inhibition": "-3.4% [at 11.4 µM] (inactive)"},
      {"smiles": "CCCCn1c(SCC(=O)Nc2cc(NC(=O)c3ccco3)ccc2C)nc2ccccc2c1=O", "activity change, negative = inhibition": "-9.45% (inactive)"},
      {"smiles": "NC(=O)CC(NC(=O)Cc1ccc(Br)cc1)c1ccc(NC2CCCC2)c([N+](=O)[O-])c1", "note": "(stereo not drawn)", "Potency": "3.16 µM (active)"},
      {"smiles": "O=C(Nc1ccc(Cl)cc1)Nc1nc(-c2sccc2Br)cs1", "activity change, negative = inhibition": "-3.64% (inactive)"},
      {"smiles": "Cc1ccn2c(Nc3ccccc3C)c(-c3ccccn3)nc2c1", "Potency": "5.01 µM (active)"},
      {"smiles": "O=C(Nc1ccc(N2CCOCC2)c(Cl)c1)c1c(F)c(F)c(F)c(F)c1F", "activity change, negative = inhibition": "29.5% [at 11.4 µM] (inactive)"},
      {"smiles": "c1ccc(COc2ncnc3c2ncn3CCCN2CCN(Cc3cccc4ccccc34)CC2)cc1", "Potency": "14.1 µM (active)"},
      {"smiles": "Cc1ccc(-c2cc(C(=O)N/N=C/c3ccccc3O)n[nH]2)o1", "Potency": "15.8 µM (active)"},
      {"smiles": "COc1cccc(C(NC(C)=O)c2ccc3cccnc3c2O)c1", "note": "(stereo not drawn)", "Potency": "2.82 µM (active)"},
      {"smiles": "Cc1cc(C)n(-c2nc(Nc3ccccc3C(F)(F)F)nc(-n3nc(C)cc3C)n2)n1", "Potency": "1.78 µM (active)"},
      {"smiles": "CCCC(=O)Nc1ccc2nc(SCC(=O)N3CCCC3)sc2c1", "activity change, negative = inhibition": "-8.01% (inactive)"},
      {"smiles": "CC1CC(C)C[N+](=C2C=C(N3CCCC3)CC(C)(C)C2)C1", "note": "(stereo not drawn)", "Potency": "0.794 µM (active)"},
      {"smiles": "CN(C)c1ccc(C(=O)N/N=C/c2cc(Br)cc(Br)c2O)cc1", "Potency": "3.16 µM (active)"},
      {"smiles": "O=c1[nH]c(=O)n(C2C[C@H](O)[C@@H](CO)O2)cc1C(F)(F)F", "note": "(stereo partly drawn)", "Potency": "2.82 µM (active)"},
      {"smiles": "CCCCC(=O)NC(c1ccc(N(CC)CC)cc1)c1ccc2cccnc2c1O", "note": "(stereo not drawn)", "Potency": "0.282 µM (active)"},
      {"smiles": "C=CCn1cnc2c(c1=O)c1nc3ccccc3nc1n2/N=C/c1cc(OC)c(OC)c(OC)c1", "activity change, negative = inhibition": "-11.7% (inactive)"},
      {"smiles": "COc1ccccc1N(CC(=O)NCCSCc1ccc(C)cc1)S(=O)(=O)c1ccccc1", "Potency": "22.4 µM (active)"},
      {"smiles": "CCOC(=O)C(C(C)=O)c1c(Br)c(O)c(O)c2c(C(=O)c3ccc(C)cc3)coc12", "note": "(stereo not drawn)", "Potency": "2.51 µM (active)"},
      {"smiles": "N#C/C(=C\\C=C\\c1ccccc1[N+](=O)[O-])C(=O)NCc1ccccc1", "Potency": "3.16 µM (active)"},
      {"smiles": "O=C(N/N=C/c1sc(N2CCOCC2)nc1-c1ccccc1)c1ccccc1O", "Potency": "12.6 µM (active)"},
      {"smiles": "CCN(CC)c1ccc(/C=N/NC(=O)Cc2cccs2)c(O)c1", "Potency": "2.82 µM (active)"},
      {"smiles": "Cc1cnc(NC(=O)CCCc2nc3ccccc3s2)s1", "activity change, negative = inhibition": "91.3% (inactive)"},
      {"smiles": "COc1ccc(N=Cc2cc3c(cc2O)OC(N)=C(C#N)C3c2ccccc2)cc1", "note": "(stereo not drawn)", "activity change, negative = inhibition": "-22.6% [at 11.4 µM] (inactive)"},
      {"smiles": "Cc1ccc(S(=O)(=O)N2CCc3ccccc3CC2)cc1", "Potency": "0.794 µM (active)"},
      {"smiles": "CN(c1ccccc1)S(=O)(=O)c1ccc(C(=O)Nc2nnc(-c3ccc(F)cc3)o2)cc1", "Potency": "10 µM (active)"},
      {"smiles": "COc1ccc(-n2c(-c3ccc(Cl)cc3)c[n+]3c2CCCCC3)cc1", "Potency": "12.6 µM (active)"},
      {"smiles": "Cc1ccc(S(=O)(=O)c2cc3cc(Br)ccc3oc2=O)cc1", "activity change, negative = inhibition": "-15.7% (inactive)"},
      {"smiles": "COc1ccccc1CNc1nc(NCc2cccc(OC)c2OC)c2sccc2n1", "Potency": "17.8 µM (active)"},
      {"smiles": "CCN(CC)CCNc1ccnc2cc(Cl)ccc12", "activity change, negative = inhibition": "-15.4% [at 11.4 µM] (inactive)"},
      {"smiles": "COC(=O)C1=C(C)N(Cc2ccccc2)C(=NCCc2cccnc2)N[C@H]1c1ccc(Br)cc1", "Potency": "28.2 µM (active)"},
      {"smiles": "Cc1ccc(S(=O)(=O)Nc2cccc3cccnc23)c([N+](=O)[O-])c1", "activity change, negative = inhibition": "80.5% (inactive)"},
      {"smiles": "NC(=O)N/N=C/c1c(O)ccc2oc3c(c12)CCCC3", "activity change, negative = inhibition": "111% (inactive)"},
      {"smiles": "CCc1c(C)nc2ncnn2c1N1CCC(C(=O)Nc2ccc(C)cc2)CC1", "Potency": "12.6 µM (active)"},
      {"smiles": "CC1CCN(Cc2c(C(=O)N/N=C/c3cc(Br)ccc3O)nnn2-c2nonc2N)CC1", "Potency": "0.447 µM (active)"},
      {"smiles": "O=[N+]([O-])c1cc(CN2CCN(c3ccccc3)CC2)c(O)c2ncccc12", "Potency": "7.94 µM (active)"},
      {"smiles": "O=S(=O)([N-]c1nc2ccccc2nc1-[n+]1ccc(Cc2ccccc2)cc1)c1ccc(Br)s1", "Potency": "14.1 µM (active)"},
      {"smiles": "Cc1ccc(SCCC(=O)N/N=C/c2ccccc2O)cc1", "Potency": "1.78 µM (active)"},
      {"smiles": "Cc1ccc(/C=C2\\SC(=S)N(CCCC(=O)Nc3cc(C)on3)C2=O)cc1", "Potency": "3.55 µM (active)"},
      {"smiles": "Nc1nc(NCCCN2CCOCC2)nc(Nc2cccc(Cl)c2)c1[N+](=O)[O-]", "activity change, negative = inhibition": "-21.5% [at 11.4 µM] (inactive)"},
      {"smiles": "CN(C)S(=O)(=O)c1ccc(-c2csc(N/N=C/c3ccco3)n2)cc1", "Potency": "2.51 µM (active)"},
      {"smiles": "C=CCc1cccc(/C=N/NC(=O)c2ccccc2Br)c1O", "Potency": "10 µM (active)"},
      {"smiles": "CCN(CC)CCn1nc2c3c(cccc3c1=O)-c1ccccc1-2", "Potency": "8.91 µM (active)"},
      {"smiles": "CCc1ccc(CNC(=O)C2CCN(c3nnc(C)c4c(C)n(-c5ccc(C)cc5)nc34)CC2)cc1", "activity change, negative = inhibition": "-27.5% (inactive)"},
      {"smiles": "CCN(CC)c1ccc(/C=N/NC(=O)CCC(=O)NCc2ccccc2)c(O)c1", "Potency": "3.16 µM (active)"},
      {"smiles": "CC1(C(=O)NCc2ccccc2Br)CCN1C(=O)Cc1ccc(-c2ccccc2)cc1", "note": "(stereo not drawn)", "Potency": "20 µM (active)"},
      {"smiles": "CN(C)CCNC(=O)c1cccc(-c2cnc3c(NC=O)cc(-c4cccs4)cn23)c1", "activity change, negative = inhibition": "0.48% (inactive)"}
    ]}
  ]
}
